RORgamma inh: qHTS for inhibitors of ROR gamma transcriptional activity; Nuclear receptor ROR-gamma (Mus musculus), P51450; Drosophila S2 Gal4-RORgamma UAS-luciferase reporter, 20 h; Potency, µM (series often up to 53.6 µM), most hits filed as inhibitors; hit rate 5.4% among 310,000; AID 2551, 2010; further: nearly all actives have a fitted effect of over 60% in size
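A Gal4/UAS one-hybrid system in insect cells: metallothionein-promoter Gal4–ROR gamma fusion plus Photinus luciferase reporter. Copper sulfate 700 uM final, 20 hr ambient incubation, luminescent detection after 10 min with reagent.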
VP16 counter: VP16 counterscreen qHTS for inhibitors of ROR gamma transcriptional activity | Drosophila S2 Gal4-VP16 UAS-luciferase, luminescence, 20 h | Potency, µM (doses to about 53.6 µM), most hits filed as inhibitors | hit rate 3.5% among 310,000 | AID 2546, 2010;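 further: Gal4-VP16 expression switched on by copper sulfate through the metallothionein promoter; nearly all actives have a fitted effect of over 50% in size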
ELG1 repair inh: qHTS screen for small molecules that inhibit ELG1-dependent DNA repair in human embryonic kidney (HEK293T) cells expressing luciferase-tagged ELG1. HEK293T ELG1-luciferase reporter, luminescence, 16 h; DNA damage induced by 5-fluorouridine. Potency, µM (titrated, usually from 46.1 µM), usual class: inhibitors. hit rate 2.3% among 330,000. AID 504467, 2011; further: nearly all actives have a fitted effect of over 55% in size
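HEK293T cells expressing luciferase-tagged ELG1 (2,000/well) received 5-Fluorouridine plus compound or DMSO for 16 hr at 37 °C. Luciferase was read by ONE-Glo luminescence after 30 min at room temperature.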
B2AR arrestin: qHTS assay of beta-arrestin-biased ligands of beta2-adrenergic receptor; beta-arrestin recruitment to beta2AR, cell-based reporter; Potency, µM (highest dose often 46.1 µM), usual class: activators; hit rate 0.02% among 330,000; further: nearly all actives have a fitted effect of over 65% in size
Target sequence (P07550 whole entry, looked up): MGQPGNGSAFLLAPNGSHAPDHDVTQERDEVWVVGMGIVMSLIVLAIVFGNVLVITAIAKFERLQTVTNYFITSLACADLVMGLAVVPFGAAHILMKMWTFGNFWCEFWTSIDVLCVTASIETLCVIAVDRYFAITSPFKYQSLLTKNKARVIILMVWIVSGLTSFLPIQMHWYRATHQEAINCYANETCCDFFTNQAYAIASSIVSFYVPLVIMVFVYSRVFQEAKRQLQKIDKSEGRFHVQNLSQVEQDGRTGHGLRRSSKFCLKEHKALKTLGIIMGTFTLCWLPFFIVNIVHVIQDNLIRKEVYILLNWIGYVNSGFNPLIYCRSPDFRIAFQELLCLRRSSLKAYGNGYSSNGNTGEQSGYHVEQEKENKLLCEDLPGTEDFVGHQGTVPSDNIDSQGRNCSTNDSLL
TSHR antag: Antagonists of the Thyroid Stimulating Hormone Receptor: HTS campaign; hit rate 0.2% among 330,000; activity change, negative = inhibition, % at 11.5 µM; TSHR-expressing cells, TSH-stimulated cAMP HTRF, 2 h; active compounds read low; AID 504810, 2011; Thyrotropin receptor (Homo sapiens), P16473;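 active means activity change below a set negative limit, meaning inhibition stronger than a set level, cut at about -70% in these data; inconclusive means activity change between two set negative limits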
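Inhibition of cAMP made by TSHR-expressing cells under TSH stimulation (4nM final, EC80; 2 h, 37 deg C) is quantified with a one-step lysis HTRF kit, anti-cAMP cryptate versus cAMP-d2.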
Each line names hits and unclear results; the compound was inactive in the other large screens. In the library only some 7.5% were active in any assay of this set; here they are far more common. Unless noted, the call rests on the fitted dose curve; in most records, active means well fitted curve in the direction sought with a large enough effect; inconclusive means small, poorly fitted or top-dose-only effect, or another doubt; inactive means no such curve, though single readings can be large; an effect the other way counts as inactive or inconclusive.

CN(C)c1ncc2nc(-c3cccs3)c(=O)n(-c3ccccc3)c2n1	none (no result: ELG1 repair inh, B2AR arrestin, TSHR antag)
COc1ccnc(CSC(N)=Nc2cccc(C(F)(F)F)c2)c1	RORgamma inh 6.3µM, VP16 counter 13µM
CCOC(=O)c1ccccc1NC(=O)COC(=O)CN1C(=O)NC2(CCCC2)C1=O	none
COc1cc(/C=N/NC(=O)c2ccc(O)cc2)ccc1Oc1ccc([N+](=O)[O-])cn1	RORgamma inh inconclusive
COc1cc(OC)cc(C(=O)NNC(=S)NC(=O)c2cccnc2)c1	RORgamma inh 11µM
CC(NCC(O)c1ccc([N+](=O)[O-])cc1)C12CC3CC(CC(C3)C1)C2 (stereo not given)	VP16 counter inconclusive
O=S(=O)(c1cccc(C(F)(F)F)c1)N1CCCC1c1cccnc1 (stereo not given)	none
CC(=O)c1ccc(NC(=O)c2c(C)nn(-c3ccccc3)c2Cl)cc1	RORgamma inh 11µM, VP16 counter inconclusive
O=C(Nc1ccc2c(c1)OCCO2)c1cc(F)c(F)cc1Cl	ELG1 repair inh inconclusive (no result: RORgamma inh, VP16 counter)
CSc1cccc(NC(=O)CCc2ccccc2)c1	none
COc1ccccc1NC(=O)Cc1ccsc1	none
C[C@@H](C(=O)NCc1ccc(C(F)(F)F)nc1)[C@H]1C[C@]1(C)[C@H](NC(=O)OCc1ccccc1)c1ccccc1	none (no result: ELG1 repair inh, B2AR arrestin, TSHR antag)
O=C(Nc1nc(-c2ccccn2)cs1)c1ccccc1-n1cnnn1	RORgamma inh 5µM, ELG1 repair inh 2.6µM
O=c1c(-c2cccc(F)c2)nc2cncnc2n1Cc1ccccc1	none (no result: ELG1 repair inh, B2AR arrestin, TSHR antag)
Cc1nc2c(-c3ccc(F)cc3)cnn2c(N)c1-c1ccc(F)cc1	ELG1 repair inh inconclusive
CC12CCC(=O)N1C(C(=O)N1CCN(S(=O)(=O)c3cccc(Cl)c3)CC1)CS2 (stereo not given)	none (no result: RORgamma inh, VP16 counter)
O=C(NNC(=S)NCc1ccccc1)c1ccc(Br)o1	RORgamma inh 8.9µM
CC(C)(C)c1ccc(OCCNC(=S)NC(=O)c2cccnc2)cc1	RORgamma inh 13µM, VP16 counter inconclusive
O=C1Nc2cccnc2N(C(=O)CCl)c2ccccc21	RORgamma inh inconclusive, ELG1 repair inh 21µM
CC1OC(O[C@H]2CC[C@]3(C)C4C=C[C@]56OC[C@@]7(CC[C@@H](C)[C@H](C)C75)[C@H](O)C[C@@]6(C)[C@]4(C)CC[C@H]3C2(C)C)C(OC2OC(CO)C(O)C(O)C2OC2OCC(O)C(O)C2O)C(O)C1O (stereo not given in full)	RORgamma inh 1.78µM
COc1ccc(-c2nc3cnc(N4CCNCC4)nc3n(CCc3ccccc3)c2=O)cc1	none (no result: ELG1 repair inh, B2AR arrestin, TSHR antag)
CN(C)c1ccc(NC(=S)NC(=O)/C=C/c2ccco2)cc1	RORgamma inh 14µM
COc1ccc(NC(=S)N/N=C2/CCCc3c(C)cc(C)cc32)cc1	RORgamma inh 2.82µM, VP16 counter inconclusive
FC(F)(F)c1cnc(NNC(=S)Nc2ccccc2Cl)c(Cl)c1	RORgamma inh inconclusive, VP16 counter 10µM, ELG1 repair inh inconclusive
COc1ccc(O[C@H]2C=C[C@@H](c3ccccc3)O[C@H]2COC(=O)CC/C(C)=N\O[C@@H](C)CN2CCCc3nc(C)c(C)cc32)cc1	none (no result: ELG1 repair inh, B2AR arrestin, TSHR antag)
C=CCOC(=O)C1=C(C)NC(SCC(=O)N(CC)CC)=C(C#N)C1c1ccccc1 (stereo not given)	ELG1 repair inh 16µM
C=CCNc1nc2c(c(=O)[nH]c(=O)n2C)n1CC(O)COc1ccc2ccccc2c1 (stereo not given)	none
COc1ccc(NC(=O)CC2C(=O)N(c3ccc(Cl)cc3)C(=S)N2NC(=O)c2cccc(F)c2)cc1 (stereo not given)	RORgamma inh 10µM, VP16 counter 18µM
Cc1cccc(N2CCN(C(=O)CCNS(=O)(=O)c3ccc4c(c3)CCC(=O)N4)CC2)c1C	ELG1 repair inh 11µM
Cc1cn(C2OC(COC(=O)c3ccccc3)C(O)C2O)c(=O)[nH]c1=O (stereo not given)	none
O=C(Nc1ccc2ccccc2n1)c1ccccc1Cl	RORgamma inh 12.6µM, VP16 counter inconclusive, ELG1 repair inh inconclusive
O=C(CN1C(=O)C2CCCCC2C1=O)OCC(=O)c1ccc(F)cc1 (stereo not given)	none (no result: RORgamma inh, VP16 counter)
CN(CCCN1CCOCC1)C(=O)c1ccc2nc(Cc3cccc(Cl)c3)oc2c1	ELG1 repair inh 15µM
COc1ccc(/C=N/NC(=O)c2ccoc2C)cc1COc1c(C)cccc1C	RORgamma inh 11µM, VP16 counter inconclusive, ELG1 repair inh inconclusive
C(=N\Nc1nc2ccccc2[nH]1)/c1ccccn1	RORgamma inh 0.56µM, VP16 counter 1.1µM, ELG1 repair inh inconclusive
O=c1[nH]c2cc(Cl)c(O)cc2o1	none (no result: ELG1 repair inh, B2AR arrestin, TSHR antag)
CCn1c(CN2c3ccccc3Sc3ccccc32)n[nH]c1=S	RORgamma inh 2.8µM, VP16 counter inconclusive
O=C(COC(=O)c1ccc(S(=O)(=O)NCc2ccco2)cc1)Nc1ccc(Cl)cn1	none
COc1ccccc1CN(Cc1nc2ccccc2c(=O)[nH]1)C(=O)Nc1cccc(C)c1	RORgamma inh 7.1µM, ELG1 repair inh inconclusive (no result: TSHR antag)
CCOc1ccccc1NC(=S)N1CCCCCC1	RORgamma inh 14µM, VP16 counter inconclusive
Cc1ccc(NC(=S)NC2CCSc3ccccc32)cc1C (stereo not given)	RORgamma inh 3.5µM, VP16 counter 4µM
CN(C)c1ccc2c(c1)OC(N)=C(C#N)C2c1cccc(F)c1 (stereo not given)	none
O=c1[nH]c(CN(CCc2ccccc2)S(=O)(=O)c2ccc(Cl)cc2)nc2ccccc12	RORgamma inh 4.5µM, VP16 counter 6.3µM, ELG1 repair inh inconclusive
Cc1cc(C)n(CCN(C)Cc2nc(Cc3ccccc3F)no2)n1	RORgamma inh 11µM, VP16 counter inconclusive, ELG1 repair inh inconclusive
CC(/C=C/C=C(\C)C(=O)O[C@@H]1O[C@H](CO[C@@H]2O[C@H](CO)[C@@H](O)[C@H](O)[C@H]2O)[C@@H](O)[C@H](O)[C@H]1O)=C\C=C\C=C(C)\C=C\C=C(/C)C(=O)O[C@@H]1O[C@H](CO[C@@H]2O[C@H](CO)[C@@H](O)[C@H](O)[C@H]2O)[C@@H](O)[C@H](O)[C@H]1O	none (no result: ELG1 repair inh, B2AR arrestin, TSHR antag)
CC(=O)c1cccc(NS(=O)(=O)N2CCOCC2)c1	none
CCc1cc2c(nc1CC)CCN(CC/C(C)=N/O[C@@H](C)CN1CCCc3nc(C)c(C)cc31)C2	none (no result: ELG1 repair inh, B2AR arrestin, TSHR antag)
COc1ccc(OC)c(NC(=S)NCc2ccccc2OC)c1	RORgamma inh 7.08µM
COc1cc(/C=C2\NC(=S)N(C)C2=O)ccc1O	RORgamma inh inconclusive, VP16 counter inconclusive
COc1ccccc1N(C)S(=O)(=O)c1ccc(C(=O)Nc2cccc(Br)c2)cc1	ELG1 repair inh 18µM (no result: RORgamma inh, VP16 counter)
CC(C)CCOc1ccc(/C=N/N2C(=O)CSC2=S)cc1	RORgamma inh 4.5µM, VP16 counter inconclusive
